# The list is not random: actives were taken first. Their share in the collection is about 3.5%.
# GPR151 activ: activates the human receptor GPR151; AID 1508602; PathHunter beta-arrestin GPR151 cells, luminescence; 1% of 650,000 active; Q8TDV0; activation, % at 11.2 µM; in the data active = activation above about 4.9%;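 note: 0% = median of compound wells and 100% = cells with positive control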
# FBW7 act: human FBW7 E3 ligase activation, primary screen. Q969H0. AlphaScreen FBW7–phospho-cyclin E peptide binding, activator screen. normalized activity (activation), % at 26.1 µM. 0.13% of 650,000 active; in the data active = normalized activity above about 1.9%;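 note: purified mutant Fbw7 with reduced substrate affinity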
# MITF primary: blocks human microphthalmia-associated transcription factor. O75030. AlphaScreen MITF homodimerization, bead proximity signal. inhibition, % at 2.6 µM. 0.91% of 650,000 active; in the data active = inhibition above about 50%;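 note: 0% = vehicle wells with protein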
# Target sequence (O75030 whole entry, looked up): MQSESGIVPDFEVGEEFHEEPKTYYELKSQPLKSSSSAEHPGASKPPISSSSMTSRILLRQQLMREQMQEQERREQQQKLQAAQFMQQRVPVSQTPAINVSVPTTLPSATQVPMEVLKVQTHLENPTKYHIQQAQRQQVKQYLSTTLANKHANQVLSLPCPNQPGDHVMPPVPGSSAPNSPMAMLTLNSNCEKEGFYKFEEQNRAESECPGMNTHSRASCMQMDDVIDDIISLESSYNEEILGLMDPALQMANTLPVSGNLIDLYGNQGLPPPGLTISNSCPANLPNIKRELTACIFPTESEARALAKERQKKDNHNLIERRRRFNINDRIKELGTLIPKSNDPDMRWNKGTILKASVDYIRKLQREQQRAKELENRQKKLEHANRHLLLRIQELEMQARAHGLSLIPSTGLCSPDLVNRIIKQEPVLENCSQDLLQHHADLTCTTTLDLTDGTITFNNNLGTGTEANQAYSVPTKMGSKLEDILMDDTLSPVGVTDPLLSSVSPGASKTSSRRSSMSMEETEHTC
# TEAD-YAP block: TEAD-YAP interaction inhibition. HEK-TIYL cells, TEAD-Gal4/YAP UAS-luciferase luminescence. inhibition, % at 9.12 µM. 1.4% of 640,000 active. AID 1259422; in the data active = inhibition above about 32%;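 note: 0% = median of test compound wells and 100% = reference inhibitor wells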
# MITF inh conf: human MITF inhibition, confirmation; inhibition, % at 2.6 µM; shares compounds with MITF primary; AlphaScreen MITF homodimerization, biotin/His-MITF beads; 16% of 4,700 active;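 active = inhibition above a cutoff derived from the DMSO control wells, cut at about 28% in these data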;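 note: 0% = MITF dimer wells with DMSO only; inhibitors lower the bead chemiluminescence by keeping MITF from dimerizing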
# AS interf ctr: counter-screen: compounds optically interfering with AlphaScreen. 7.6% of 4,700 active. shares compounds with MITF primary. LysRS AlphaScreen counterscreen, signal interference, triplicate. inhibition, % at 2.6 µM;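 active = inhibition above a cutoff derived from the DMSO control wells, cut at about 30% in these data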
# * hit, by the source's call; · = no result shown.
SMILES,GPR151 activ,FBW7 act,MITF primary,TEAD-YAP block,MITF inh conf,AS interf ctr
Cc1onc(-c2ccccc2)c1C(=O)Nc1cccc(C#N)c1,0,1,70*,8,9,9
CCn1c2ccccc2c2cc(CN3CCN(S(=O)(=O)CC)CC3)ccc21,-1,0,53*,-2,14,10
CCOC(=O)CSc1ncnc2scc(-c3ccc(F)cc3)c12,0,2.4*,-15,-15,·,·
CN(C)CCCOc1ccccc1-c1ccccc1,0,0,53*,6,-11,-4
O=C(CNCc1ccccc1Cl)Nc1ccccc1N1CCOCC1,0,0,62*,-2,14,9
O=C(NC1c2ccccc2-c2ccccc21)c1ccccc1,0,0,-18,-2,·,·
CSc1ccc(Cc2nnc(NC(=O)c3cc(C)oc3C)o2)cc1,-1,0,2,11,·,·
COc1ccc(OC)c(-n2c(N)c(C#N)c3nc4ccccc4nc32)c1,0,0,-5,7,·,·
Cc1cccc(-n2cc(-c3ccccc3)c3c(NCCc4ccc(Cl)cc4)ncnc32)c1,0,0,-3,0,·,·
CCCNc1ncnc2c1nc(-c1cccc(N)c1)n2C(C)C,3,0,-4,-3,·,·
Clc1ccccc1CN1CCN(C2CCCCCC2)CC1,0,0,74*,-3,0,1
CC(C)(C)c1ccc(S(=O)(=O)N/N=C/c2ccccc2[N+](=O)[O-])cc1,0,0,13,13,·,·
COc1ccc(CN2CCc3cc(OC)c(OC)cc3C2)cc1,-1,1,18,0,·,·
CCOC(=O)c1sc(-c2ccccc2)cc1NC(=O)c1cc2ccccc2cc1OC,-1,0,-11,-20,·,·
NCCNC(=O)/C(=N\O)c1ccccc1,0,0,4,15,·,·
Cc1ccc(N2C(=O)NC(=O)/C(=C/c3coc4ccccc4c3=O)C2=O)cc1,1,0,1,-6,·,·
COC(=O)c1ccccc1OCCCCN1CC(C)OC(C)C1 (stereo not given),0,0,63*,1,1,14
Cc1ccc(S(=O)(=O)N(CC(=O)O)c2ccc(C)c(C)c2)cc1,2,0,-3,11,·,·
Nc1cc(Oc2ccc(O)c(N)c2)ccc1O,3,-1,111*,0,117*,78*
CC(=O)Nc1ccc(CN2CCN(C)CC2)cc1,-1,0,80*,-4,3,19
O=[N+]([O-])c1ccccc1CN1CCN(CC2CC3C=CC2C3)CC1 (stereo not given),0,0,67*,6,-2,-1
O=C(Nc1ccc(-c2ccccc2)cc1)c1ccc(F)cc1,1,0,-20,-22,·,·
Cc1nn(-c2ccccc2)c2sc(C(=O)Nc3ccc(Cl)cc3)cc12,0,0,0,-2,·,·
Cc1[nH]n(-c2ncc(C(=O)O)c(=O)[nH]2)c(=O)c1Cc1ccccc1,1,0,83*,0,64*,95*
c1ccc(COc2ccc(OCCn3ccnc3)cc2)cc1,1,0,81*,-45,7,2
SMILES,GPR151 activ,FBW7 act,MITF primary,TEAD-YAP block,MITF inh conf,AS interf ctr
O=C(CN1CCN(Cc2nc3ccccc3[nH]2)CC1)N1CCCc2ccccc21,-2,0,91*,9,1,24
Cc1cc(OCCN2CCOCC2)ccc1[N+](=O)[O-],-3,1,60*,-22,8,14
Cc1ccc(C)c(OCCOCCN2CC(C)OC(C)C2)c1C (stereo not given),0,0,52*,2,-6,-4
CC(C)C(=O)OCC(=O)Nc1ccc(F)c([N+](=O)[O-])c1,1,0,1,16,·,·
CCCN1CCN(C(=O)C2CCCN(c3nc4ccc(OCC)cc4s3)C2)CC1 (stereo not given),0,0,62*,-3,15,11
CCS(=O)(=O)N1CCN(c2ccc([N+](=O)[O-])c(N3CCN(c4ccccc4OC)CC3)c2)CC1,2,0,2,-5,·,·
CC1CC(C)(C)N(C(=O)CN2CCN(C)CC2)c2ccccc21 (stereo not given),-2,1,81*,12,5,14
COc1cccc(CN2CCCCC2c2cccnc2)c1OC (stereo not given),0,0,73*,-6,14,14
CCN(CCN(C)C)Cc1ccc(Cl)c(Cl)c1,1,0,54*,-5,3,-5
COc1ccc(S(=O)(=O)N(CC(=O)NCc2ccccc2OC)c2ccc(Cl)cc2)cc1,-1,0,11,5,·,·
CN1CCN(CCOc2ccc(Cl)c(Cl)c2)CC1,0,0,69*,-19,-6,2
COc1ccc(OC)c(CN2CCN(C3CCC(c4ccccc4)CC3)CC2)c1 (stereo not given),0,0,54*,-4,-2,10
CN(C)CCCOc1cccc(Oc2ccccc2)c1,1,0,62*,1,1,12
COc1ccc(CN2CCN(Cc3cc(OC)c(OC)cc3OC)CC2)cc1,1,0,76*,0,10,19
CCn1c(SCC(=O)N2CCCC2)nnc1-c1c[nH]c2ccccc12,0,0,-7,1,·,·
CCc1ccc(S(=O)(=O)Nc2cc(Cl)c3oc(C)c(C(C)=O)c3c2)cc1,-1,0,-17,-1,·,·
COc1ccccc1NC(=S)c1ccccn1,1,0,18,-38,·,·
CCN(CC)C(=O)C1c2cc(OC)c(OC)cc2C(=O)N2CCc3ccccc3C12 (stereo not given),0,0,-3,0,·,·
CCc1ccc(CN2CCN(Cc3cc(OC)c(OC)cc3OC)CC2)cc1,-1,0,63*,5,-4,5
CC(C)(C)C(=O)N(CCCCCCN1C[C@@H](O)[C@@H](O)[C@@H](O)[C@H]1CO)C1CCCCCC1,-1,·,·,·,·,·
CCCNC(=O)c1cccc(Nc2ccnn2C)n1,0,0,27,5,·,·
CCS(=O)(=O)N1CCN(Cc2cccc(OC)c2)CC1,-1,0,57*,13,10,18
O=C(Nc1ccc(S(=O)(=O)NCc2cccnc2)cc1)c1ccccc1Cl,1,0,3,28,·,·
O=C(c1cccc(F)c1)N1CCN(Cc2ccccn2)CC1,1,0,43,-5,·,·
Cc1nc(NCCCN2CCOCC2)c2cc(-c3ccccc3)sc2n1,0,0,55*,-13,6,6
Cc1cc(C(=O)N2CCC[C@@H]3CN(C(=O)Cc4cccc(F)c4)CC[C@@H]32)c2ccccc2n1,-1,0,-3,1,·,·
Cc1ccc(-c2nc3cc(NC(=O)c4cccnc4)ccc3o2)cc1C,1,0,63*,-34,7,10

# From PubChem BioAssay
